Values joined by “and” are separate entries in the source; they are usually repeats but may differ in a detail not shown here. Identical values can stand only once. Where a structure was tested more than once in an assay, its records may differ in their call. Active and inactive are the calls of the source. How the source made its calls: active means hit-call score of the fitted dose curve at least 0.9, where 1 is the maximum; inactive means score below 0.9.
Legend:
[1] = read-out: Interferon-inducible T-cell alpha chemoattractant (ITAC), CXCL11 (gene 6373); assay: BSK_BE3C_ITAC: BioMAP Diversity Plus: BE3C Assay for Interferon-inducible T-cell alpha chemoattractant (ITAC) Biomarker Activity (AID 2284279); settings: primary human bronchial epithelial cells
How it was run: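 ELISA read-out of I-TAC after 24 h chemical dosing of human lung primary bronchial epithelial cells; gain-of-signal fit vs DMSO baseline. Parallel SRB total-protein staining (0.1% SRB, 10% TCA fixation, 560 nm) assessed cytotoxicity.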

[2] = read-out: Interleukin-8 (IL8), CXCL8 (gene 3576); assay: BSK_BE3C_IL8: BioMAP Diversity Plus: BE3C Assay for Interleukin-8 (IL8) Biomarker Activity (AID 2284280); settings: primary human bronchial epithelial cells
How it was run: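 Primary human bronchial epithelial cells (BE3C system) exposed 24 h; IL-8 measured by ELISA and fitted in positive direction versus DMSO. Overt cytotoxicity assessed by SRB total-protein staining in parallel cultures.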

[3] = read-out: Epidermal growth factor receptor (EGFR), EGFR (gene 1956); assay: BSK_BE3C_EGFR: BioMAP Diversity Plus: BE3C Assay for Epidermal growth factor receptor (EGFR) Biomarker Activity (AID 2284281); settings: primary human bronchial epithelial cells
How it was run: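 Human primary bronchial epithelial cells (BE3C system) dosed with chemicals; EGFR measured by ELISA at 24 h, fitted in the positive direction relative to DMSO. Cytotoxicity tracked in parallel cultures by SRB total-protein staining.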

KRT18 (gene 3875) = assay: BSK_BE3C_Keratin818: BioMAP Diversity Plus: BE3C Assay for Keratin 818 Biomarker Activity (AID 2284282); settings: primary human bronchial epithelial cells
How it was run: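 Primary human bronchial epithelial cells treated 24 h; Keratin 8/18 quantified by ELISA, fit relative to DMSO. Cytotoxicity tracked in parallel cultures by sulforhodamine B total-protein staining.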

[4] = read-out: Matrix Metallopeptidase 9 (MMP9), MMP9 (gene 4318); assay: BSK_BE3C_MMP9: BioMAP Diversity Plus: BE3C Assay for Matrix Metallopeptidase 9 (MMP9) Biomarker Activity (AID 2284283); settings: primary human bronchial epithelial cells
How it was run: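 BE3C, human bronchial epithelial primary cells; 24 h post-dose; MMP-9 by ELISA; positive fit vs DMSO; SRB (0.1%, TCA-fixed, 560 nm) parallel cytotox.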

[5] = read-out: Plasminogen activator inhibitor-1 (PAI1), SERPINE1 (gene 5054); assay: BSK_CASM3C_PAI1: BioMAP Diversity Plus: CASM3C Assay for Plasminogen activator inhibitor-1 (PAI1) Biomarker Activity (AID 2284284); settings: primary human coronary artery smooth muscle cells;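 further: PAI-1 protein level measured by ELISA 24 h after dosing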
[6] = read-out: Monocyte Chemoattractant Protein-1 (MCP1), CCL2 (gene 6347); assay: BSK_hDFCGF_MCP1: BioMAP Diversity Plus: hDFCGF Assay for Monocyte Chemoattractant Protein-1 (MCP1) Biomarker Activity (AID 2284285); settings: primary human foreskin fibroblasts
How it was run: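 Human foreskin fibroblasts (hDFCGF system) were exposed to compound and secreted MCP-1 was measured by ELISA after 24 hours. Activity was fitted relative to DMSO. Cytotoxicity was checked by SRB total-protein staining in parallel cultures.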

[7] = read-out: Vascular cell adhesion molecule 1 (VCAM1), VCAM1 (gene 7412); assay: BSK_IMphg_VCAM1: BioMAP Diversity Plus: IMphg Assay for Vascular cell adhesion molecule 1 (VCAM1) Biomarker Activity (AID 2284286); settings: primary human endothelial cells with macrophages
How it was run: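 Human venular endothelial cells co-cultured with macrophages; VCAM-1 quantified by ELISA 24 h after dosing, fitted in the positive direction against DMSO. Cytotoxicity was checked in parallel cultures by SRB total-protein staining (0.1% SRB after 10% TCA fixation, 560 nm).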

[8] = read-out: Intercellular Adhesion Molecule 1 (ICAM1), ICAM1 (gene 3383); assay: BSK_hDFCGF_ICAM1: BioMAP Diversity Plus: hDFCGF Assay for Intercellular Adhesion Molecule 1 (ICAM1) Biomarker Activity (AID 2284287); settings: primary human foreskin fibroblasts
How it was run: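 Primary human foreskin fibroblasts (hDFCGF system) dosed with chemical; ICAM-1 quantified by ELISA at 24 h relative to DMSO. Parallel SRB total-protein staining to assess overt cytotoxicity.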

CD40, CD40 (gene 958) = assay: BSK_IMphg_CD40: BioMAP Diversity Plus: IMphg Assay for CD40 Biomarker Activity (AID 2284288); settings: primary human endothelial cells with macrophages
How it was run: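 Venular endothelial cells co-cultured with macrophages (human primary), CD40 measured by ELISA 24 h after dosing. Positive-direction fit vs DMSO baseline; cytotoxicity tracked by SRB total-protein staining in parallel cultures.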

[9] = read-out: TIMP metallopeptidase inhibitor 2 (TIMP2), TIMP2 (gene 7077); assay: BSK_hDFCGF_TIMP2: BioMAP Diversity Plus: hDFCGF Assay for TIMP metallopeptidase inhibitor 2 (TIMP2) Biomarker Activity (AID 2284289); settings: primary human foreskin fibroblasts
How it was run: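 Primary human foreskin fibroblasts in the hDFCGF system, dosed for 24 h; TIMP-2 level measured by ELISA, fitted in the positive direction against DMSO; cytotoxicity checked in parallel by sulforhodamine B total protein staining.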

[10] = read-out: Interleukin-1 alpha (IL1a), IL1A (gene 3552); assay: BSK_IMphg_IL1a: BioMAP Diversity Plus: IMphg Assay for Interleukin-1 alpha (IL1a) Biomarker Activity (AID 2284290); settings: primary human endothelial cells with macrophages
How it was run: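 Human venular endothelial cells co-cultured with macrophages, IMphg system. IL-1α is measured by ELISA 24 h after dosing and fitted in the positive direction against DMSO. Cytotoxicity is assessed by SRB staining of parallel cultures.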

[11] = read-out: E-selectin (Homo sapiens) (UniProt P16581); assay: BSK_IMphg_ESelectin: BioMAP Diversity Plus: IMphg Assay for Eselectin Biomarker Activity (AID 2284291); settings: primary human endothelial cells with macrophages
How it was run: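 Human venular endothelial cell–macrophage co-culture, E-selectin measured by ELISA 24 h after chemical dosing. Signal fitted in the positive direction against DMSO as negative control and baseline.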

[12] = BSK_IMphg_SRB: Viability Assessment in the BioMAP Diversity Plus: IMphg Assay (AID 2284292); settings: primary human endothelial cells with macrophages;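 further: measured one day after compound addition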
How it was run: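 Human venular endothelial cells with macrophages, 24 h after chemical dosing; total protein by 0.1% SRB staining after 10% TCA fixation, read at 560 nm. Positive-direction fitting versus DMSO baseline.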

[13] = read-out: Macrophage colony-stimulating factor (MCSF), CSF1 (gene 1435); assay: BSK_IMphg_MCSF: BioMAP Diversity Plus: IMphg Assay for Macrophage colony-stimulating factor (MCSF) Biomarker Activity (AID 2284293); settings: primary human endothelial cells with macrophages
How it was run: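 Co-culture of human venular endothelial cells and macrophages, 24 hours of chemical exposure. M-CSF quantified by ELISA, with parallel SRB total-protein staining for cytotoxicity; activity fitted relative to DMSO.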

[14] = read-out: Interleukin-10 (IL10), IL10 (gene 3586); assay: BSK_IMphg_IL10: BioMAP Diversity Plus: IMphg Assay for Interleukin-10 (IL10) Biomarker Activity (AID 2284294); settings: primary human endothelial cells with macrophages
How it was run: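 Human venular endothelial cells cocultured with macrophages, dosed 24 h; IL-10 measured by ELISA, activity relative to DMSO. Cytotoxicity assessed in parallel cultures by sulforhodamine B total-protein staining.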

[15] = BSK_IMphg_SRB.Mphg: Macrophage Viability Assessment in the BioMAP Diversity Plus: IMphg Assay (AID 2284295); settings: primary human endothelial cells with macrophages
How it was run: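 Venular endothelial cells co-cultured with macrophages, read 24 h after dosing. Total protein measured by 0.1% SRB staining after 10% TCA fixation, absorbance at 560 nm. Fitted in positive direction against DMSO baseline.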

[16] = read-out: Thrombomodulin, THBD (gene 7056); assay: BSK_LPS_Thrombomodulin: BioMAP Diversity Plus: LPS Assay for Thrombomodulin Biomarker Activity (AID 2284296); settings: primary human HUVEC with PBMC
How it was run: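 Human umbilical vein endothelial cells co-cultured with PBMC and stimulated with LPS; cell-surface thrombomodulin measured by ELISA 24 hours after compound. Gain or loss versus DMSO; cytotoxicity checked by SRB staining in parallel cultures.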

[17] = IUF_NPC2c_oligodendrocyte_migration_120hr: Leibniz Research Institute for Environmental Medicine (IUF) 120-hour Neural Progenitor Cell Migration Assay for Oligodendrocyte Migration (NPC2c) (AID 2284297)
How it was run: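 Read-out is the mean distance of O4-positive oligodendrocytes from the sphere core edge at 120 h, normalized to radial glia migration and fitted in the gain direction against DMSO. Spheres of primary human neural progenitors differentiated on laminin under continuous compound exposure.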

[18] = IUF_NPC2a_radial_glia_migration_120hr: Leibniz Research Institute for Environmental Medicine (IUF) 120-hour Neural Progenitor Cell Migration Assay for Radial Glia Migration (NPC2a) (AID 2284298)
How it was run: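 Readout: distance in um from sphere core edge to migration-area edge, derived from Hoechst nuclei density with a threshold-defined polynomial boundary. Spheres: hNPC, GW 16-19, 0.3 mm, on PDL/laminin; exposure 5 days; DMSO is baseline.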

Measured: AC50

Chain of E-selectin (Homo sapiens) (P16581 whole entry, looked up): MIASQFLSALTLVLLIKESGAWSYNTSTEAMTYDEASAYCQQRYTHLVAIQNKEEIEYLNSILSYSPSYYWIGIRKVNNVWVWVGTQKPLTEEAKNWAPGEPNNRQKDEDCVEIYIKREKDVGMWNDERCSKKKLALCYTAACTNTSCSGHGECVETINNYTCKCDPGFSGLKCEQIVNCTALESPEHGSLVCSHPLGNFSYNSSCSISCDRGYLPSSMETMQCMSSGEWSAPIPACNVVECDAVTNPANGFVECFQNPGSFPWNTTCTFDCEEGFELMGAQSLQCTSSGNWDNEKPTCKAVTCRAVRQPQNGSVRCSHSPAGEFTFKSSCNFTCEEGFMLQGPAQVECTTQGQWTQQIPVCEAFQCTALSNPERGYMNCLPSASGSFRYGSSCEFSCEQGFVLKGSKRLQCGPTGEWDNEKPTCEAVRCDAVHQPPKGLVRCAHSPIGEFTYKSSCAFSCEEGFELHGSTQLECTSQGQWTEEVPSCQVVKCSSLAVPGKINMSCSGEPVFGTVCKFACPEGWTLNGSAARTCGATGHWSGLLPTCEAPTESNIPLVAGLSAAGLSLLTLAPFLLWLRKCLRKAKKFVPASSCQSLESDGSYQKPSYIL

OCCC(F)(F)C(F)(F)C(F)(F)C(F)(F)C(F)(F)C(F)(F)F
inactive: [1] | [2] | [3] | KRT18 (gene 3875) | [4] | [5] | [7] | CD40, CD40 (gene 958) | [10] | [11] | [12] | [13] | [14] | [15] | [16]
active: [6] 49.6 µM and 54.3 µM | [8] 44 µM and 54 µM | [9] 52.5 µM and 47 µM | [11] 55.2 µM | [15] 39.8 µM

C[C@@H]1C[C@H]2[C@@H]3CCC4=CC(=O)C=C[C@]4(C)[C@@]3(F)[C@@H](O)C[C@]2(C)[C@@]1(O)C(=O)COP(=O)(O)O
active: [2] 1.6 µM and 182 nM | [7] 3.41 µM | CD40, CD40 (gene 958) 13.3 µM | [9] 966 nM | [10] 3.58 µM | [11] 580 nM and 1.5 µM | [14] 954 nM and 1.38 µM | [15] 4.66 µM
inactive: [1] | [3] | KRT18 (gene 3875) | [4] | [5] | [6] | [7] | [8] | CD40, CD40 (gene 958) | [9] | [10] | [12] | [13] | [15] | [16]

CC1=C(/C=C/C(C)=C/C=C/C(C)=C/C(=O)O)C(C)(C)CCC1
active: [18] 1.74 µM
inactive: [17]

NCC(F)(F)C(F)(F)C(F)(F)C(F)(F)C(F)(F)C(F)(F)C(F)(F)F
inactive: [1] | [2] | [3] | KRT18 (gene 3875) | [4] | [5] | [6] | [7] | [8] | CD40, CD40 (gene 958) | [9] | [10] | [11] | [12] | [13] | [14] | [15] | [16]
active: CD40, CD40 (gene 958) 24 µM | [15] 0.22 µM
